Source: PubChem (Sanford-Burnham Center for Chemical Genomics)
CYP2C19 activ: activators of human cytochrome P450 2C19 | 96,000 tested, under 10 active | AID 1025 | activation factor at 5 µM | P33261 | recombinant CYP2C19, luciferin-H EGE luminescence; hits give high values; 0 = fully inhibited enzyme, 1 = untreated enzyme;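 active = activation factor of at least 2 at 5 µM in the primary screen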;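 note: 0 = wells with 2.5 mM tranylcypromine and 1 = vehicle-only wells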
CYP2C9 act: CYP2C9 (human) activation | activation factor at 5 µM | P11712 | AID 1024 | hit rate 1.4% among 96,000 | recombinant CYP2C9, luciferin-H conversion, luminescence; hits give high values; factor 1 = untreated enzyme, 0 = blocked;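 active = activation factor of 2 or more for CYP2C9 at a 5 µM dose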;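 note: 0 = sulfaphenazole-blocked wells and 1 = vehicle-only wells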
CD11b adhes inh: CD11b/CD18-fibrinogen binding inhibition; P05107+P11215; K562 CD11b/CD18 adhesion to fibrinogen, ATPlite luminescence; Mn2+ added to activate the integrin; inhibition, % at 10 µM; hit rate 0.54% among 93,000;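 active = primary inhibition of 50% or more at 10 µM, then 40% or more on retest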
CYP2C19 inhib: inhibitors of human CYP2C19; CYP2C19 Supersomes, luciferin-H EGE luminescence, 30 min; hit rate 21% among 96,000; P33261; inhibition, % at 5 µM;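 active = CYP2C19 inhibition above a set limit at 5 µM in the primary screen, cut at about 50% in these data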;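 note: plate controls were negative control wells for no effect and 2.5 mM tranylcypromine positive control for full effect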
CD11b adhes enh: increases human CD11b/CD18 adhesion to fibrinogen; P05107+P11215; K562 CD11b/CD18 adhesion to fibrinogen, ATPlite luminescence; activation, % at 10 µM; hit rate 0.07% among 93,000; AID 1499;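 active = 10 µM primary screen giving 50% or more activity, confirmed by 40% or more on retest at that dose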
CYP2C9 inh: blocks human cytochrome P450 2C9; P11712; CYP2C9 Supersomes, luciferin-H conversion, luminescence; inhibition, % at 5 µM; hit rate 20% among 96,000;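 active = blocking of liver enzyme CYP2C9 beyond about 50% at 5 µM, limit read from the data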
* marks the source's active call; other numbers are inactive results; . = not tested or not shown. A selection: hits, their analogues and other compounds. The true share with any hit is near 28%.

SMILES	CYP2C19 activ	CYP2C9 act	CD11b adhes inh	CYP2C19 inhib	CD11b adhes enh	CYP2C9 inh
Cc1ccc2cc(CN(CC3CCCO3)C(=S)Nc3ccccc3)c(=O)[nH]c2c1C (stereo unspecified)	.	.	7	.	-2	.
Cc1ccc2c(c1)N(CCC(=O)NCC1COc3ccccc3O1)C(=O)CO2 (stereo unspecified)	0.2	0.6	-8	76*	0	35
CCC(c1nnnn1C(C)(C)C)N1CCN(c2cc(Cl)ccc2C)CC1 (stereo unspecified)	0.6	0.2	-5	39	0	79*
Cc1ccccc1OCCCCCn1ccnc1	0	0	6	100*	-5	100*
O=C(CSc1nnc(-c2cnccn2)n1Cc1ccco1)c1ccc2ccccc2c1	1	0.5	3	4	1	54*
O=C(N/C=N/OCc1ccc(Cl)cc1Cl)NOCc1ncc(C(F)(F)F)cc1Cl	0	0.1	46	97*	-5	86*
Cc1ccc(C)c(N2CCN(C(=O)CN(C)S(=O)(=O)c3cnc[nH]3)CC2)c1	0.1	0	19	92*	-1	100*
O=C(O)CC12C[C@H]3C[C@@H](C1)CC(n1ncc(N4CCN(c5ccccc5)CC4)c(Cl)c1=O)(C3)C2	.	.	16	.	1	.
Cc1ccc(-n2nc(C)c(C3C(C#N)=C(N)OC4=C3C(=O)CC(C)(C)C4)c2Cl)cc1 (stereo unspecified)	0.9	0.9	-8	7	-4	11
COc1ccc(Nc2ccc(C(=O)O)cc2[N+](=O)[O-])cc1	.	.	9	.	3	.
O=C1Nc2ccc(S(=O)(=O)N3CCCC3)c3cccc1c23	0.2	0.6	-12	83*	1	41
CCOC(=O)c1cnc(SC)nc1N	0.6	0.9	-26	36	-4	12
COC(=O)c1[nH]c2cc(C)ccc2c1NC(=O)CN1CCc2cc(OC)c(OC)cc2C1	0.5	0.5	-15	51*	-2	49
Cn1c(NC(=O)c2ccccc2)c(-c2ccccn2)c(=O)c2ccccc21	1.1	0.7	2	-11	1	28
C=CCc1ccccc1OCC(O)CN(CC)CC (stereo unspecified)	0.8	0.8	3	22	-2	15
COc1cccc(NC2CC(=O)N(CCc3ccccc3)C2=O)c1 (stereo unspecified)	0.5	0.8	.	50	.	21
Cc1ccc(OCC(=O)Nc2cccc(O)c2)cc1C	0.8	1.4	21	17	0	-43
COC(=O)C1=C(C)N=C2SC(C)C(=O)N2C1c1ccc(C(=O)OC)cc1 (stereo unspecified)	0.2	0.7	3	78*	1	30
O=C(c1ccc2c(c1)OCO2)N1CCc2ccccc2C1	0	0.8	-7	100*	29	16
Cc1cc(C)n(-c2c(F)c(F)c(CN3CCOCC3)c(F)c2F)n1	1	0.8	-14	3	0	18
O=S(=O)(NCCn1ccc2ccccc21)c1ccccc1	0	0.3	-25	100*	0	70*
CCc1ccc(-c2cc(C(=O)NN3CCOCC3)c3ccccc3n2)cc1	0.9	0.5	2	10	-7	54*
CCCNC(=O)COc1ccccc1[N+](=O)[O-]	.	.	-2	.	-2	.
Cc1cc(S(=O)(=O)NCCN(C)C)c(C)s1	1	0.9	.	-2	.	6
CS(=O)(=O)N(CC(=O)Nc1ccc2c(c1)OCCO2)Cc1ccc(Cl)cc1	1	0.9	14	2	-2	5
CCN(CC)CCCNS(=O)(=O)c1ccc(OC)cc1	1	0.9	-2	3	-5	7
COc1ccc(-c2cc(-c3cccs3)c(C#N)c(SCC(=O)NCc3ccccc3)n2)cc1	1	0.5	.	-1	.	53*
COC(=O)C1=C(C)N(CC(C)C)C(=O)/C1=C\c1cccs1	0.7	0.7	-17	31	1	28
COc1ccc(C)cc1NC(=O)CN(c1ccccc1)S(C)(=O)=O	0.8	0.5	2	22	1	51*
